DAX1 inh-1: DAX1 (NR0B1) inhibitors, primary screen, cell-based, HEK293, Gal4-DAX1, luciferase luminescence. Nuclear receptor subfamily 0 group B member 1 (Homo sapiens), P51843. HEK293 Gal4-DAX1 luciferase reporter. inhibition, % at 6.75 µM. hit rate 0.99% among 340,000;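 active = inhibition above the mean over all tested compounds plus 3 SD, cut at about 4.2% in these data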;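 also: inhibition shows as a rise in luminescence from relieved DAX1 repression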
Target sequence (P51843 207-470 limits assumed): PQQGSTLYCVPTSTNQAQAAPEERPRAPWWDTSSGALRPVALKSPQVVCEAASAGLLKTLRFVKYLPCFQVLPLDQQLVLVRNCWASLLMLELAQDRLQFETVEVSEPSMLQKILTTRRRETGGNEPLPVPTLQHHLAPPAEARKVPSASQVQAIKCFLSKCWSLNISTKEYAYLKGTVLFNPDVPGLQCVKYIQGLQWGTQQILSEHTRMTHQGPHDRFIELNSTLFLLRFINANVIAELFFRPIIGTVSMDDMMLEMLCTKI
hgDAF12 agonist: H. glycines DAF-12 receptor agonists, primary screen, cell-based, luminescence, HEK293, GAL4 fusion, UAS-luciferase; Nuclear hormone receptor DAF-12 (Heterodera glycines), GAL4 fusion; HEK293 GAL4-hgDAF12 UAS-luciferase reporter, agonist luminescence; normalized to butyrate control; activation, % at 6.8 µM; hit rate 1.8% among 370,000;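 active = activation above a cutoff set at the mean of all screened compounds plus 3 SD, cut at about 10% in these data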
SMARCA2 activ: SMARCA2 (BRM) function activators, primary screen, cell-based, luminescence, high throughput | MG213 cells, MMTV-luciferase reporter, dexamethasone, overnight | activation, % at 9.1 µM | hit rate 1% among 370,000 | AID 652017, 2013; in the data active = activation above about 7.8%
hcDAF12 agonist: H. contortus DAF-12 nuclear receptor activators, primary screen, cell-based, luminescence, HEK293, lit1-tk-luc reporter. HEK293 hcDAF-12 lit1-tk-luc reporter; 0% DMSO, 100% Δ7-dafachronic acid. activation, % at 6.8 µM. hit rate 1.4% among 370,000. AID 652067, 2013;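 active = activation above the mean of all tested compounds plus 3 SD, cut at about 5.5% in these data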
DAX1 inh-2: DAX1 (NR0B1) inhibitors on StAR promoter, primary screen, cell-based, luminescence, SF-1 (NR5A1), full-length DAX-1 | AID 652010, 2013 | inhibition, % at 6.8 µM | HEK293T StAR-luciferase reporter, SF-1/DAX-1 repression relief | hit rate 1.1% among 370,000;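 active = inhibition above the mean over all tested compounds plus 3 SD, cut at about 3.6% in these data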;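 also: higher inhibition means more luminescence from relief of DAX-1 repression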
ssDAF12 agonist: S. stercoralis DAF-12 nuclear receptor activators, primary screen, cell-based, luminescence, HEK293, GRIP1 co-expression, lit1-tk-luc; AID 652126, 2013; HEK293 ssDAF-12/GRIP1 lit1-tk-luc reporter; % of 3 µM dafachronic acid response; hit rate 1% among 370,000; activation, % at 6.8 µM;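 active = activation above the mean over all tested compounds plus 3 SD, cut at about 0.9% in these data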
SMARCA2 act conf: SMARCA2 (BRM) function activators, confirmation, cell-based, luminescence, triplicate. shares compounds with SMARCA2 activ. MG213 cells, MMTV-luciferase with dexamethasone, overnight; MG213 cells expressing E1A, Rb sequestered; DMSO wells 0%, reference activator 100%. activation, % at 9.1 µM. hit rate 30% among 3,500. AID 652260, 2013;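 active = activation above its plate's cutoff, the mean activation of tested wells plus 3 SD, cut at about 7.9% in these data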
GAL4-VP16 Luc: GAL4-VP16 luciferase reporter activation, counter-screen for SMARCA2 (BRM) activator project, cell-based, pG5luc, luminescence, high throughput | shares compounds with SMARCA2 activ | HEK293 GAL4-VP16 pG5luc reporter; scaled: DMSO wells 0%, SAHA wells 100% | activation, % at 9.1 µM | hit rate 41% among 3,500;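 active = activation above the solvent-only control well mean plus 3 SD, averaged across control plates, cut at about 5.2% in these data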
A number is an active result; . = inactive; / = not tested or not shown; ! = not confirmed by another sample. A selection: hits, their analogues and other compounds. The true share with any hit is near 4.8%.

SMILES	DAX1 inh-1	hgDAF12 agonist	SMARCA2 activ	hcDAF12 agonist	DAX1 inh-2	ssDAF12 agonist	SMARCA2 act conf	GAL4-VP16 Luc
Cn1c(N)c(C(=O)COC(=O)C2Cc3ccccc3CN2S(C)(=O)=O)c(=O)n(C)c1=O (configuration not stated)	.	.	8.4	.	.	.	.	.
COc1ccc(-c2cc(=O)[nH][nH]2)cc1	.	.	.	.	.	.	/	/
COc1cccc(NC(=O)C2CCCN2C(=O)NC2CCC(C)CC2)c1 (configuration not stated)	/	.	.	.	.	.	/	/
COC(=O)[C@]12C[C@H](CC(=O)NCCCCc3ccccc3)C(=O)N(Cc3ccc(Cl)cc3Cl)C1=C[C@H](C(C)C)O[C@@H]2C1CC1	/	.	.	.	.	.	/	/
CCN1CCN(c2cc(C)c3cc(NC(=O)c4cc(OC)cc(OC)c4)ccc3n2)CC1	.	.	9.9	.	.	.	14	5.5
CCOC(=O)Cn1cc(CN2CCS(=O)(=O)N(Cc3ccc(C)cc3)C(C(=O)OC)C2)nn1 (configuration not stated)	/	.	.	.	.	.	/	/
COc1ccccc1C(=O)COC(=O)Cc1n[nH]c(=O)c2ccccc12	.	.	.	.	.	.	/	/
O=C(COC(=O)c1ccccc1)NC1CCCC1	.	.	10	.	.	.	.	.
COC(=O)C1CN(Cc2cn(Cc3ccc(C)cc3)nn2)CCS(=O)(=O)N1Cc1ccc(Cl)cc1 (configuration not stated)	/	.	.	.	.	.	/	/
CN(C)c1ccc(NC(=O)Nc2ccc3c(c2)nnn3C)cc1	6.5	.	20	.	.	.	11	6.1
CN(c1c2c(nc3ncnn13)CCCC2)C1CCCCC1	/	.	.	.	.	.	/	/
COC(=O)c1ccc2nc(-c3cccc(Cl)c3)c(Cc3cccc(F)c3)n2c1	/	.	11	.	.	.	.	.
COC(=O)[C@]12C[C@H](CC(=O)NCc3cccc4ccccc34)C(=O)N(Cc3ccco3)C1=C[C@H](C(C)(C)C)O[C@@H]2C	/	.	.	.	.	.	/	/
CC(C)[C@H](NC(=O)c1ccc(Cl)c([N+](=O)[O-])c1)C(=O)NCc1ccc(Cl)cc1Cl	.	.	.	.	.	.	/	/
CC(OC(=O)C1=Cc2ccccc2OC1)C(=O)NC1CCCC1 (configuration not stated)	.	.	.	.	.	.	/	/
COC(=O)c1cc2c(c3c4cc(F)ccc4n(S(=O)(=O)c4ccc(C)cc4)c13)C(=O)N(Cc1ccccc1)C2	/	.	.	.	.	.	/	/
COc1cc(/C=C/c2cc[n+](C)cc2)ccc1OCC(=O)Nc1ccccc1	.	.	.	.	.	.	/	/
C=C(C)/C=C1/C(Cc2ccccc2)N(CC2CC2)C(=N)N1C(=O)OCc1ccccc1 (configuration not stated)	/	.	.	.	.	.	/	/
COC(=O)c1sc(-c2ccc(Cl)cc2)cc1NC(=O)/C=C/C(=O)O	.	.	9.1	.	.	.	.	.
Cc1ccc(N(C(=O)c2csnn2)C(C(=O)NC2CCCCC2)c2cccnc2)cc1 (configuration not stated)	.	.	9.6	.	.	.	.	.
Cc1ccccc1Nc1n[nH]c(=S)s1	.	.	.	.	.	.	/	/
Cc1cc2c(s1)c1cnn(Cc3c(Cl)ccc(C)c3F)c(=O)c1n2C	/	.	/	.	/	.	/	/
C/C(CC(=O)Nc1ccc(Cl)c(C(F)(F)F)c1)=N\NC(N)=S	.	.	.	.	.	.	/	/
COc1ccc(CC(=O)OCC(=O)c2ccc[nH]2)cc1	.	.	.	.	.	.	/	/
COC(=O)C1=C(C)N(Cc2ccccc2C(F)(F)F)C(=NCc2ccc(OC)cc2)NC1CCc1ccccc1 (configuration not stated)	/	.	.	.	.	.	/	/
SMILES	DAX1 inh-1	hgDAF12 agonist	SMARCA2 activ	hcDAF12 agonist	DAX1 inh-2	ssDAF12 agonist	SMARCA2 act conf	GAL4-VP16 Luc
CCSc1nnc(CCNC(=O)OC(C)(C)C)o1	.	.	9.5	.	.	.	.	.
CC(C)C(=O)Nc1cccc(NC(=O)c2cc3ccccc3o2)c1	.	.	9.4	.	.	.	.	10
O=C(NC(=S)NC(=O)c1ccccc1F)c1ccccc1F	.	.	10.0	.	.	.	.	.
COC(=O)C1=C(C)N(Cc2ccccc2C(F)(F)F)C(=NCc2ccccc2C(F)(F)F)NC1c1cccc(F)c1 (configuration not stated)	/	.	.	.	.	.	/	/
CCOc1ccc(NC(=S)NC(=O)c2ccco2)cc1	.	.	10	.	.	.	.	11
CCc1ccc(C(=O)Cn2ncc(Cl)c(Cl)c2=O)cc1	.	.	17	.	.	.	.	.
CC1CCN(C(=S)NC(=O)c2cccc([N+](=O)[O-])c2)CC1	.	.	8.6	.	.	.	.	.
COc1ccc(CCNC(=O)c2ccc3nc(N4CCCCC4)sc3c2)cc1OC	.	.	10	.	.	.	.	8.5
CCCCC(=O)Nc1ccc2c(c1)nc1n2CCSC1	.	.	8.1	.	.	.	8.0	5.8
CN(C)/C=C/C(=O)c1ccc2noc(-c3ccc(F)cc3)c2c1	4.8	.	11	.	.	.	.	.
C=CCN1C(=O)[C@@H](CC(=O)NCc2cccs2)[C@]2(C(=O)OCC)CCCCC/C=C/12	/	.	.	.	.	.	/	/
COc1ccc(C/C(N)=N/O)cc1	.	.	.	.	.	.	/	/
O=C([C@@H]1C[C@H]1c1ccccc1)N1CC[C@H]2[C@H](CCCN2Cc2cc(F)cc(F)c2)C1	/	.	.	.	.	.	/	/
C/C(CC(=O)Nc1ccc(Cl)c(C(F)(F)F)c1)=N\NC(=O)c1cccc(O)c1	.	.	10	.	.	.	.	.
COc1ccc2nc3cc(Cl)ccc3c(Nc3ccc(O)c(CN4CCN(C)CC4)c3)c2c1	4.3	.	20	.	.	.	91	.
CCOc1ccc2nc(/N=C/c3c(C)[nH]n(-c4ccc(C)cc4)c3=O)sc2c1	.	.	11	.	.	.	.	6.5
Cc1cccc(NC(=O)CNC(=O)c2sc3ccccc3c2Cl)n1	.	.	.	.	.	.	/	/
CCN(CC)CCNC(=O)c1ccc(NCN2C(=O)NC(c3ccccc3)(c3ccccc3)C2=O)cc1	/	.	8.0	.	.	.	.	.
O=C(NN=C1CCCC1)c1[nH]c2ccc(Cl)cc2c1-c1ccccc1	/	.	.	.	.	.	/	/
